Screening results (PubChem BioAssay)
Pf growth 48h: inhibits P. falciparum growth in the first generation, 48 h; Potency, µM (doses to about 28.7 µM), inactives show at the highest dose activity change, negative = inhibition, actives largely listed as inhibitors; P. falciparum luciferase growth in erythrocytes, 48 h; AID 504832; actives 5.9% (n = 310,000); note: potency is the fitted concentration of half-maximal effect; % is set by controls: 0 for no effect and ±100 for the full control effect
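In quantitative HTS format, infected erythrocytes bearing luciferase-reporter parasites were treated for a single generation at 37 C. Luminescence after adding detection reagent served as the growth measure.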
Shiga toxin inh: blocks Shiga toxin action in Vero cells | Vero cells, Shiga toxin protein synthesis inhibition reporter | inhibition, % at 38.7 µM | actives 9.2% (n = 290,000); in the data active = inhibition mostly above about 28%, no sharp cut-off; inactive = mostly below about 43%; note: 0% is about no effect
NS1 function inh: influenza NS1 inhibition. Potency, µM (doses to about 46.1 µM), without a hit: top-dose activity, positive = more growth. actives 0.4% (n = 270,000); calls by dose curve; note: potency is the fitted concentration of half-maximal effect; actives are rising curves; nearly all actives have a fitted effect of over 50% in size
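A cell-based growth assay was used: compounds that relieve NS1-induced slow growth of budding yeast raise OD600. Assay medium was yeast nitrogen base with ammonium sulphate and -URA supplement, pH 6.0, with 2% galactose.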
Pf growth 96h: P. falciparum growth inhibition at 96 hours. Potency, µM (top dose mostly 28.7 µM), inactives show top-dose activity change, negative = inhibition, most hits filed as inhibitors. AID 504834. actives 6.9% (n = 320,000). P. falciparum luciferase reporter growth, 96 h; note: potency is the fitted concentration of half-maximal effect; % is set by controls: 0 for no effect and ±100 for the full control effect
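Readout is luminescence from an integrated firefly luciferase in P. falciparum. Red cells, 2% hematocrit and 0.05% parasitemia final, were cultured with compound through two parasite generations (96 hours) at 37 C, 5% CO2.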
CHX counter: counter-screen hit for Shiga toxin inhibitors, cycloheximide | cell reporter, cycloheximide protein synthesis inhibition counterscreen | max response, % | actives 12% (n = 300,000) | AID 2314; in the data active = max response mostly above about 13%, no sharp cut-off; inactive = mostly below about 14%; note: read at 38.3 µM for the half of the compounds with a filed dose; 0% is about no effect
Starred values were filed as active, the others as inactive; [ ] = dose if it differs, or a comment. The list is not random: actives were taken first. Their share in the collection is about 21%. Unless noted, calls come from the whole dose curve; as a rule, active = well fitted inhibition curve with a large enough effect; inconclusive = small, poorly fitted or top-dose-only effect, or another doubt; inactive = no such curve, though single readings can be large or run the other way.

For COc1cc(NC(=O)c2ccc([N+](=O)[O-])o2)ccc1NC(=O)c1ccco1 the results were Pf growth 48h -10%, Shiga toxin inh 23, NS1 function inh -15%, Pf growth 96h inconclusive and CHX counter 24.
Screening Cc1ccc([C@@H]2[C@@H]3C(=O)N(C)C(=O)[C@@H]3[C@]3(Cc4ccccc4)C(=O)N(Cc4ccccn4)CC(=O)N23)o1 returned Pf growth 48h 47%, Shiga toxin inh -3, NS1 function inh 5%, Pf growth 96h inconclusive and CHX counter -3.
Screening O=C(CSc1nc2c(c(=O)[nH]1)CCC2)Nc1cccc(Cl)c1 returned Pf growth 48h -8%, Shiga toxin inh -1, NS1 function inh -3%, Pf growth 96h -14% and CHX counter -2.
For O=C(/C=C/c1c(F)cccc1Cl)NCCCN1CCOCC1 the results were Pf growth 48h 9%, Shiga toxin inh 18, NS1 function inh -7%, Pf growth 96h 16% and CHX counter -3.
Cc1cccc(C)c1NC(=O)CN(C)S(=O)(=O)c1ccc(-c2ccc(=O)[nH]n2)s1 was read as Pf growth 48h inconclusive, Shiga toxin inh -10, NS1 function inh inconclusive, Pf growth 96h 3% and CHX counter 7.
For Cc1ccc(NC(=O)COC(=O)CCc2c(C)nc3nc(N)nn3c2C)cc1C the results were Pf growth 48h -1% and Pf growth 96h 14%.
C/C(=N\NC(=O)Cn1cc([N+](=O)[O-])cn1)c1ccc(O)cc1 was read as Pf growth 48h 10%, Shiga toxin inh -10, NS1 function inh 8%, Pf growth 96h 8% and CHX counter -3.
For CC(=O)Nc1nnc(CSCc2ccccc2F)s1 the results were Pf growth 48h 13%, Shiga toxin inh 28, NS1 function inh 0%, Pf growth 96h 8% and CHX counter 23*.
`Cc1cc(C)[n+]2[nH]c(N)c(N=Nc3ccccc3)c2n1` gave Pf growth 48h 16%, Shiga toxin inh 58*, NS1 function inh -32%, Pf growth 96h -24% and CHX counter 17*.
For CN(Cc1ccccc1)S(=O)(=O)c1cccc(C(=O)O)c1 the results were Pf growth 48h 8%, Shiga toxin inh -2, Pf growth 96h -26% and CHX counter -2.
Screening CCOC(=O)CN(C(=O)COc1nc(-c2ccccc2)cc(C)c1C#N)c1ccc(C)cc1 returned Pf growth 48h 13µM*, Shiga toxin inh 14, NS1 function inh 0%, Pf growth 96h 5.9µM* and CHX counter -2.
Screening CC(C)Oc1ccc(-c2cc(C(=O)NCCN3CCOCC3)c3ccccc3n2)cc1 returned Pf growth 48h 2.3µM*, Shiga toxin inh 61, NS1 function inh -1%, Pf growth 96h 31% and CHX counter 30*.
Screening O=C(COC(=O)CCN1C(=O)/C(=C\C=C\c2ccccc2)SC1=S)Nc1cc(F)ccc1F returned Pf growth 48h -13%, Shiga toxin inh 23, NS1 function inh 6%, Pf growth 96h 1% and CHX counter -2.
C=C(C)COc1ccc(-c2ncncc2-c2ccc(Cl)cc2)c(O)c1 was read as Pf growth 48h 5.2µM*, Shiga toxin inh -11, NS1 function inh -12%, Pf growth 96h 2.3µM* and CHX counter 0.
Cc1cc(C)cc(Nc2ncnc3nc[nH]c23)c1 was read as Pf growth 48h -11%, Shiga toxin inh 41*, NS1 function inh -2%, Pf growth 96h inconclusive and CHX counter 17.
Screening CCN(CC)C(=S)SCC(=O)c1ccc(F)cc1 returned Pf growth 48h 162%, Shiga toxin inh 60*, NS1 function inh 0%, Pf growth 96h 106% and CHX counter 40*.
`Cc1nn2cnc3sc4c(c3c2nc1=O)CCCC4` gave Pf growth 48h -17%, Shiga toxin inh 4, NS1 function inh -8%, Pf growth 96h inconclusive and CHX counter -2.
`COC(=O)c1ccc(/C=C(\C#N)C(=O)NC(C)c2ccccc2)cc1` (stereo unspecified) gave Pf growth 48h inconclusive, Shiga toxin inh -5, NS1 function inh -43%, Pf growth 96h inconclusive and CHX counter -2.
`COc1ccc(NC(=O)CSc2n[nH]c(=O)n2Cc2ccccc2)cc1Cl` gave Pf growth 48h -29%, Shiga toxin inh -17, NS1 function inh -10%, Pf growth 96h inconclusive and CHX counter -4.
For CN1CCN(S(=O)(=O)c2cnccc2N2CCN(c3cccc(Cl)c3)CC2)CC1 the results were Pf growth 48h 2.6µM*, Shiga toxin inh -8, NS1 function inh -6%, Pf growth 96h 2.6µM* and CHX counter -4.
CCCN1C(=O)S/C(=C\c2ccc(N3CCOCC3)cc2C)C1=O was read as Pf growth 48h 167%, Shiga toxin inh 64*, NS1 function inh 5µM*, Pf growth 96h 157% and CHX counter 34*.
Screening CCOC(=O)c1c(NC(=O)C(C)N2CCN(C(=O)c3ccco3)CC2)sc2c1CCCC2 (stereo unspecified) returned Shiga toxin inh 29, NS1 function inh 25%, Pf growth 96h inconclusive and CHX counter 19*.
For c1cc(-c2nnc3sc(C4CCCCC4)nn23)ccn1 the results were Pf growth 48h inconclusive, Shiga toxin inh -8, NS1 function inh 8%, Pf growth 96h inconclusive and CHX counter 2.
`COc1ccc(-c2cc(C(=O)N3CCN(c4ccccc4)CC3)c3ccccc3n2)cc1` gave Pf growth 48h 7%, Shiga toxin inh 63*, NS1 function inh 17%, Pf growth 96h -17% and CHX counter 27*.
For Brc1ccc(-c2noc(C3CCCCC3)n2)cc1 the results were Pf growth 48h 252%, Shiga toxin inh 34*, NS1 function inh 2%, Pf growth 96h 0% and CHX counter 14*.
Screening Cc1ccc(CCNC(=O)C2CCCN(c3nc4ccccc4o3)C2)cc1 (stereo unspecified) returned Pf growth 48h 19%, Shiga toxin inh -36, NS1 function inh -48%, Pf growth 96h inconclusive and CHX counter -2.
`C=CCNC(=O)/C(C#N)=C/c1cn(-c2ccccc2)nc1-c1cccs1` gave Pf growth 48h -22%, Shiga toxin inh -4, NS1 function inh -4%, Pf growth 96h -30% and CHX counter -4.
For O=C(NC(=S)NCCSc1ccccc1)c1cccnc1 the results were Pf growth 48h 53%, Shiga toxin inh 37*, NS1 function inh -5%, Pf growth 96h -25% and CHX counter 27*.
`Cc1cccc(N(CC(=O)Nc2ccccc2F)S(C)(=O)=O)c1` gave Shiga toxin inh -17, NS1 function inh 2%, Pf growth 96h 5.2µM* and CHX counter -3.
Screening CCOC(=O)c1[nH]c(C)c(C(=O)NCC2CCCO2)c1C (stereo unspecified) returned Pf growth 48h 19%, Shiga toxin inh -3, NS1 function inh 1%, Pf growth 96h 1% and CHX counter -3.
CC1CCCC(C)N1C(=S)SCC(=O)O (stereo unspecified) was read as Pf growth 48h 20%, Shiga toxin inh -8, Pf growth 96h -3% and CHX counter -1.
`COc1cc(CN2CCN(c3cccc(Cl)c3)CC2)cc(OC)c1OC` gave Pf growth 48h -22%, Shiga toxin inh 1, NS1 function inh -1% and CHX counter -2.
